# Activity calls are given as the source filed them.
# Experiments:
# [1] = tested on: PRMT1 (protein arginine N-methyltransferase 1); assay: small molecules binding arginine methyltransferase PRMT1 – biochemical, small-molecule microarray, 635 nm fluorescence, primary screen (AID 1088); conditions: higher = more signal;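 note: binding of Prmt1 protein to compounds spotted on small-molecule microarray slides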
# [2] = growth effects on S. cerevisiae YJM789 – YJM789 clinical isolate, OD600, 24 h, basal, primary screen (AID 1089); conditions: higher = more signal, called active from +8 up or from −8 down;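 note: growth of clinical yeast isolate S. cerevisiae YJM 789 seeded 1000 cells per well; test concentration not given here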
# [3] = S. pombe growth modifiers, basal conditions – strain 972, OD600, 24 h, no modulator, primary screen (AID 1090);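 note: basal condition with compound alone and no growth modifier present; test concentration not given here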; conditions: S. pombe 972 growth, higher = more signal, called active from +8 up or from −8 down
# [4] = budding yeast growth modifiers under rapamycin – strain BY4716, OD600, 96 h, primary screen (AID 1091); note: test concentration not given here; conditions: S. cerevisiae BY4716 + rapamycin, higher = more signal, called active from +8 up or from −8 down
# [5] = target: Torsin-1A-interacting protein 2 (Homo sapiens) (UniProt Q8NFQ8); assay: small molecules binding lysate-expressed LULL1 – cell lysate, human LULL1 lysate, 635/667 nm fluorescence, primary screen (AID 1092); conditions: small-molecule microarray, hLULL1 lysate binding, 635 nm fluorescence; higher = more signal;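 note: probe is lysate of COS7 cells overexpressing human LULL1; score merges per-feature 667 nm fluorescence with signal-to-noise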
# Torsin-1A-interacting protein 2 (Homo sapiens), sequence (Q8NFQ8 whole entry, looked up): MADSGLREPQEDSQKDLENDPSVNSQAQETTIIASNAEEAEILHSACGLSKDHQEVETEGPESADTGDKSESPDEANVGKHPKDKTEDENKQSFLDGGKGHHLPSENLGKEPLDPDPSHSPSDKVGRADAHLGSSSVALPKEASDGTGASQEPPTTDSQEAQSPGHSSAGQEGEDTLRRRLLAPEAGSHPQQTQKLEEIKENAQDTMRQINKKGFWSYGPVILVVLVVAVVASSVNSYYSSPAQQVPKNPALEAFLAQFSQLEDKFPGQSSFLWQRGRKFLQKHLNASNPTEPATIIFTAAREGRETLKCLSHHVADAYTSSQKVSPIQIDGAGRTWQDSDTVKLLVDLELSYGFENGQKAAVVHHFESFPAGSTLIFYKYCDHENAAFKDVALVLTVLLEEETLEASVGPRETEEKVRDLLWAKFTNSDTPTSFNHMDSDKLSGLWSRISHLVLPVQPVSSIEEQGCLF
# [6] = optical density change of DRC41 E. coli – strain DRC41, OD650, 24 h, E. coli filamentation project, primary screen (AID 1093);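 note: MC1000 strain lacking acrAB efflux and sulA so SOS filamentation is blocked; test concentration not given here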; conditions: E. coli DRC41 growth, higher = more signal, called active from +8 up or from −8 down
# [7] = probe aLefty2 binding to arrayed compounds – biochemical, biotinylated probe, 635/667 nm fluorescence, primary screen (AID 1094); conditions: small-molecule microarray, higher = more signal;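 note: score merges spot fluorescence near 667 nm with spot signal-to-noise ratio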
# [8] = tested on: Noggin (protein binding on small-molecule microarray); assay: small molecules binding Noggin protein – biochemical, 635/667 nm fluorescence, primary screen (AID 1095); conditions: 635 nm fluorescence, higher = more signal;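 note: score merges 667 nm feature fluorescence with signal to noise over triplicate slides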
# [9] = target: Neurogenic locus notch homolog protein 3 (Homo sapiens) (UniProt Q9UM47); assay: small molecules binding NOTCH3 protein – biochemical, 635/667 nm fluorescence, primary screen (AID 1096); conditions: small-molecule microarray, 635 nm fluorescence, higher = more signal
# Neurogenic locus notch homolog protein 3 (Homo sapiens), sequence (Q9UM47 whole entry, looked up): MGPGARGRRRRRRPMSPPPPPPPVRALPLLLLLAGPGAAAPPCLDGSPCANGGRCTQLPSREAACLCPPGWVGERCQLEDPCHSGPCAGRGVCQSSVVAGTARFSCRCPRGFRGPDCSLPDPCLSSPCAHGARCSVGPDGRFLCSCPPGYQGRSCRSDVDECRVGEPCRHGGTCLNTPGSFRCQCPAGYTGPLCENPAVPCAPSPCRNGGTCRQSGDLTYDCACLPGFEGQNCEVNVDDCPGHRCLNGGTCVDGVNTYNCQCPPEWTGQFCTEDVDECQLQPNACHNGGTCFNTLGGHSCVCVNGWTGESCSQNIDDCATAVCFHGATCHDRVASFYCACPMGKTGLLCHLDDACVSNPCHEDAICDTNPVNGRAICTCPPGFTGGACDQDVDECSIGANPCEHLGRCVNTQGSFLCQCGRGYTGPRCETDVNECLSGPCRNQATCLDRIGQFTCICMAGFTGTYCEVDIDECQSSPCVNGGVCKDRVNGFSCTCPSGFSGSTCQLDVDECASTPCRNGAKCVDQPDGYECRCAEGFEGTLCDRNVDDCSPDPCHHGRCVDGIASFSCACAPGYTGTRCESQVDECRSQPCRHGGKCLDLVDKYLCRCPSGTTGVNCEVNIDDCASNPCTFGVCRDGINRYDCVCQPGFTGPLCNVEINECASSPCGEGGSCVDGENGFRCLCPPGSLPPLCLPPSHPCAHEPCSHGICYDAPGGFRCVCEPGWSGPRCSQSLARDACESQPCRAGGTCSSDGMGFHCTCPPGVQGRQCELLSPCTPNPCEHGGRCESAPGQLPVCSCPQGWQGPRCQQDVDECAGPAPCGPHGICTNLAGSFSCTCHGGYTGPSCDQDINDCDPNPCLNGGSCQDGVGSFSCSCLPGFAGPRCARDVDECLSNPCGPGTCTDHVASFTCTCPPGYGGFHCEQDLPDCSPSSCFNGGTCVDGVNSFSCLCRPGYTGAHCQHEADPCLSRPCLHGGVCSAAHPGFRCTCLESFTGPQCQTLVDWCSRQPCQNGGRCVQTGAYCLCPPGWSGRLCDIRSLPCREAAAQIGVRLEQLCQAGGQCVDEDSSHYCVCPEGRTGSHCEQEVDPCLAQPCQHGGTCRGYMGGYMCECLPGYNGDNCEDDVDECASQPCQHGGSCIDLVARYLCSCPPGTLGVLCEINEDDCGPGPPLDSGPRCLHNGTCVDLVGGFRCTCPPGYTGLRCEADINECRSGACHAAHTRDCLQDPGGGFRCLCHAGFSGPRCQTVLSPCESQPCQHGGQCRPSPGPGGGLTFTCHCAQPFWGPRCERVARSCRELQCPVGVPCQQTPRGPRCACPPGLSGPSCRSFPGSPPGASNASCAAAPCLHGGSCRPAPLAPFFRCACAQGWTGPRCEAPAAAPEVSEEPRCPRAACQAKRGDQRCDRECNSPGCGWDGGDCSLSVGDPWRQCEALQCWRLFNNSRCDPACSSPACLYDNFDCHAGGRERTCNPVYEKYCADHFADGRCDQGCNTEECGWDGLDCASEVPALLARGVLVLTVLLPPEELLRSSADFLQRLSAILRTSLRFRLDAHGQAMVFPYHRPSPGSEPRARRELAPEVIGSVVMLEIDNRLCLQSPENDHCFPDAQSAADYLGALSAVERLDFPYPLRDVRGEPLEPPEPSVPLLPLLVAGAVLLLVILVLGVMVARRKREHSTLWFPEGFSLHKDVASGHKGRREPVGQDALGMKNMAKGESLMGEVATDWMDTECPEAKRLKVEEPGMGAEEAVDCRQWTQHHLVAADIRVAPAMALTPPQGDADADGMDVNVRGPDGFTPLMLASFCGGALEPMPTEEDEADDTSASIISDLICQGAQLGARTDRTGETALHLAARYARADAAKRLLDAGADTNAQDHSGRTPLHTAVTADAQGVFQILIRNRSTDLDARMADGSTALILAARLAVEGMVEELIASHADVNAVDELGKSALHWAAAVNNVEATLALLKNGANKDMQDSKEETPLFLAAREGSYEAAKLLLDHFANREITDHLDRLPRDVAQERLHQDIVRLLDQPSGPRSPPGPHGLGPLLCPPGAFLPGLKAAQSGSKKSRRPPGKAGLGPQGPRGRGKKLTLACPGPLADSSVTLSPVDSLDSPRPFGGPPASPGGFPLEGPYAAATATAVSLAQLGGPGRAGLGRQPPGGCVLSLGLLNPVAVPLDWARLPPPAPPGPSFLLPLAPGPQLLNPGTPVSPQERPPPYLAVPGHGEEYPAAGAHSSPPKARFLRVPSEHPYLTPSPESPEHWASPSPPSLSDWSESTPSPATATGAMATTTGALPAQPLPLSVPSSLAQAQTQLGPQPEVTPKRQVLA
# [10] = probe aEGFR binding to arrayed compounds – biochemical, biotinylated probe, 635/667 nm fluorescence, primary screen (AID 1097); conditions: small-molecule microarray, higher = more signal;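 note: probe is a biotinylated anti-EGFR antibody binding compounds printed on slides; score combines fluorescence near 667 nm and signal to noise of each spot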
SMILES,composite z-score [1],z-score [2],z-score [3],z-score [4],composite z-score [5],z-score [6],composite z-score [7],composite z-score [8],composite z-score [9],composite z-score [10]
CC(CCN1CCc2nc(-c3ccccc3)c(-c3ccccc3)cc2C1)=NOC[C@@H](O)COCc1ccco1,0.651,-0.544 (inactive),-1.45 (inactive),-3.75 (inactive),0.0955,0.845 (inactive),-0.176,0.806,0.481,-0.083
C[C@H]1CC[C@H]2C(=O)O[C@H](COc3ccc(C(C)(C)C)cc3)CN2[C@@H]1c1ccc(Br)cc1,0.27,-0.364 (inactive),-0.725 (inactive),0.474 (inactive),0.55,-0.535 (inactive),0.0056,-0.0084,-0.164,-0.143
COC(=O)[C@H](C)NC(=O)CCC1CC(OC(=O)NCc2cccc3ccccc23)CC2(CCCC(COC(=O)NCC(c3ccccc3)c3ccccc3)O2)O1 (stereo not given in full),1.48,-0.797 (inactive),0.104 (inactive),-0.691 (inactive),2.99,0.0609 (inactive),-0.166,0.661,1.09,-0.0509
CCO[C@H](c1cc(OC)cc([N+](=O)[O-])c1OC)[C@H](C)C=CCC(=O)OC,1.11,-0.57 (inactive),-1.18 (inactive),-0.187 (inactive),-0.746,0.545 (inactive),-0.233,0.927,0.0565,-0.123
CC(=O)OC[C@H]1O[C@H](C#Cc2ccccc2)C=C[C@@H]1OC(C)=O,0.48,0.444 (inactive),-2.17 (inactive),-0.747 (inactive),0.496,0.875 (inactive),-0.0836,0.653,0.812,-0.0953
O=C1CCCC(C2=CCCCC2=O)C1 (stereo not given),0.0732,0.222 (inactive),0.65 (inactive),0.6 (inactive),-0.168,0.455 (inactive),0.02,0.546,0.0934,-0.029
O=C(NN=C1C[C@@H](O)[C@@H](O)[C@@H]2[C@@H]3C(=O)N(Cc4ccccc4)C(=O)[C@@H]3CC[C@@H]12)OCc1ccccc1,-0.395,-0.227 (inactive),-0.148 (inactive),-0.413 (inactive),-0.802,0.258 (inactive),-0.112,0.509,0.188,0.0551
CC(C)CON=C1C[C@@H](O)[C@@H](O)[C@@H]2[C@@H]3C(=O)N(c4cccc(Oc5ccccc5)c4)C(=O)[C@@H]3CC[C@@H]12,1.4,-1.57 (inactive),0.174 (inactive),-0.827 (inactive),1.86,-0.961 (inactive),-0.131,1.02,0.046,-0.109
CC(C)(C)N1C(=O)[C@H]2[C@H]3[C@H](O)[C@H](O)CC(=O)[C@@H]3CC[C@H]2C1=O,0.33,-0.128 (inactive),-0.509 (inactive),-0.0675 (inactive),-0.26,-0.561 (inactive),-0.204,0.562,0.373,-0.147
CC(C)=CCCC(C)=CCON=C1C[C@@H](O)[C@@H](O)[C@@H]2[C@@H]3C(=O)N(c4ccc(F)cc4F)C(=O)[C@@H]3CC[C@H]12,1.54,-0.912 (inactive),-0.964 (inactive),-1.53 (inactive),2.05,-0.159 (inactive),-0.0413,0.819,1.09,-0.0372
CCCNC(=O)OC[C@H]1O[C@H](CCON=C(C)CCN2CCc3nc(CC)c(CC)cc3C2)C=C[C@@H]1Oc1ccc(OC)cc1,0.285,-0.348 (inactive),-2.36 (inactive),0.156 (inactive),0.73,0.004 (inactive),-0.0539,0.559,-0.286,-0.0381
COC(=O)CC=C[C@@H](C)[C@@H]1C=C[C@H](O)[C@@H](CO)O1,-0.266,0.773 (inactive),1.08 (inactive),0.531 (inactive),0.296,0.426 (inactive),-0.177,0.381,0.601,-0.338
CO[C@H]1COC(=O)[C@@H]2CCCN2C(=O)CC=C[C@@H](C)[C@H](OC)COC(=O)[C@@H](OCc2ccccc2)C=C[C@@H]1C,1.3,0.14 (inactive),-0.826 (inactive),0.087 (inactive),-1.13,0.279 (inactive),-0.155,1.08,-0.203,0.0564
O=C(C=Cc1ccc2c(c1)OCO2)c1ccc(F)cc1,-0.458,-0.935 (inactive),-15.1 (active),3.87 (inactive),-0.779,0.704 (inactive),-0.132,0.87,0.142,0.131
C[n+]1ccc(-c2ccc(CO)cc2)cc1,1.37,-1.14 (inactive),-0.902 (inactive),3.9 (inactive),-0.202,0.917 (inactive),0.149,0.634,1.06,-0.188

# Reference: PubChem BioAssay
